In PubChem BioAssay (EPA / NIEHS):
The source made the active and inactive calls. Rule for the calls: active = hit-call score of the fitted dose curve at least 0.9, where 1 is the maximum; inactive = score below 0.9.

Test: CEETOX_H295R_11DCORT: CeeTox H295R High-throughput Steroidogenesis Assay for 11-Deoxycortisol (11DCORT) (AID 2283432);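 for AC50: 11-deoxycortisol secreted into the medium measured by LC-MS/MS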
Conditions: actives raise or lower the signal
Experimental: CEETOX_H295R is a cell-based, multiplexed-readout assay that uses H295R, a human adrenal gland cell line, with measurements taken at 48 hours after chemical dosing in a 96-well plate.CEETOX_H295R_11DCORT is one of 23 assay component(s) measured or calculated from the CEETOX_H295R assay. It is designed to make measurements of hormone induction, a form of inducible reporter, as detected with absorbance signals by HPLC-MS-MS technology.Data from the assay component CEETOX_H295R_11DCORT was analyzed into 1 assay endpoint. This assay endpoint, CEETOX_H295R_11DCORT, was analyzed with bidirectional fitting relative to DMSO as the negative control and baseline of activity. Using a type of inducible reporter, gain or loss-of-signal activity using HPLC-MS-MS was used to understand synthesis of 11-Deoxycortisol in H295R cell line at 48hr of chemical exposure. To generalize the intended target to other relatable targets, this assay endpoint is annotated to the steroid hormone intended target family, where the subfamily is glucocorticoids.
Cell culture and media preparation procedures were conducted in accordance with OECD Test No. 456 guidelines, with minor modifications. H295R cells (ATCC CRL-2128) were expanded for 5 passages and frozen in batches in liquid nitrogen. Prior to the steroidogenesis assay, H295R cells were thawed and passed at least 4 times. The maximum passage was 10. Cells were maintained in a 1:1 mixture of DMEM/F12 supplemented with 5ml/L ITS+ Premix (BD Bioscience) and 12.5 ml/L Nu-Serum (BD Bioscience). After seeding cells into 96-well plates at 50-60% confluency, cells were allowed to adhere overnight. Prior to chemical testing, culture medium was replaced with 175 uL medium containing 10 uM forskolin to stimulate steroidogenesis for 48 hours. Following prestimulation, forskolin medium was replaced with medium containing test chemical solubilized in DMSO (ensuring a final concentration of 0.1% DMSO). Test chemicals were incubated for 48 hours, then the medium was removed and split into 2 vials containing approximately 75uL each, and stored at -80 C prior to hormone analysis. For steroid quantification, media samples were shipped to OpAns, LLC (Durham, NC) on dry ice, and samples were thawed to room temperature prior to liquid-liquid extraction. Steroid hormones were extracted from media samples using methyl tertbutyl ether (MTBE). An extra derivatization with dansyl chloride was included for estrogen (estrone and estradiol) detection only. Steroid hormones were separated by HPLC, eluted using a reverse phase C18 gradient with electrospray positive ionization, followed by quantification by tandem mass spectrometry (MS/MS). Data were acquired on a MassHunter Workstation Acquisition version B03.01 (Agilent Technologies, Inc.) and processed using MassHunter Quantitative Analysis for QQQ. Accuracy was determined for each hormone analyte from 3 standards to determine upper and lower limits of quantification (ULOQ and LLOQ, respectively) using a 7-point standard curve. Precision and accuracy of the extraction and quantification methods were calculated as the percent relative standard deviation (%RSD) of the spiked standards and percent spiked standard recovered, respectively. The goal was to achieve 100% accuracy (i.e., recover all spiked-in standard at quantification with minimal loss during run time) and good precision (i.e., have %RSD <15% to ensure reproducibility). Test medium was removed following chemical exposure, and cell viability was evaluated in the same wells by MTT. MTT procedures were as follows: after removal of test medium, 500 uL of 0.5 mg/ml of 3-[4,5-dimethylthiazol-2-y]2,5-diphenyltetrazoliumbromide solution was added to the cells. Following a 4-hour incubation at 37 C and 5% CO2 to allow formazan-crystal formation, the MTT solution was removed and blue formazan salt crystals were solubilized using 500uL anhydrous isopropanol with shaking for 20 minutes. […]
With `O=C(Oc1ccc(Br)cc1)N1CCN2CCC1CC2` the AC50 was 6.83 µM (active). In the case of `CCCCCOC(=O)c1ccccc1C(=O)OCCCCC`, the outcome is reported as “inactive”. For `CCCCCCCCCCCCCN1CC(C)OC(C)C1` (centres undefined), the AC50 was 9.71 µM (active). With `CC(C)(C)C(O)(CCc1ccc(Cl)cc1)Cn1cncn1` (centres undefined) the AC50 was 1.85 µM (active). With `Nc1ccc(Cl)cc1N` the outcome was “inactive”. For `Cn1cc(-c2ccccc2)c(=O)c(-c2cccc(C(F)(F)F)c2)c1`, the outcome was “inactive”. For `Cc1ccc(N)c(N)c1`, the outcome was “inactive”. For `Cc1cc(N=Nc2ccccc2C)ccc1N`, the outcome was “inactive”. For `Nc1ccc(N=Nc2ccccc2)cc1`, the AC50 was 36.7 µM (active). With `CC(C)(O)c1cnn2c(-c3ccc(F)c(-c4c(F)cccc4C#N)c3)cnc2n1` the outcome was “inactive”. In the case of `O=C(Nc1ccccc1)c1ccccc1I`, the AC50 is reported as 27.8 µM (active). With `CCC(C)c1ccc(O)cc1` (centres undefined) the outcome was “inactive”. With `Oc1ccc2ccc3cccc4ccc1c2c34` the AC50 was 18.8 µM (active). With `Cc1cccc(N)c1N` the outcome was “inactive”. With `Nc1ccc(Cc2ccc(N)cc2)cc1` the AC50 was 40.3 µM (active). With `c1ccc(NNc2ccccc2)cc1` the outcome was “inactive”. With `CCOC(=O)[C@]1(c2ccccc2)Oc2ccccc2[C@@H]1N` the AC50 was 2.19 µM (active). In the case of `COP(=S)(OC)SCN1C(=O)c2ccccc2C1=O`, the outcome is reported as “inactive”. For `Cc1ccc(N=C=O)cc1N=C=O`, the outcome was “inactive”. In the case of `Nc1ccc(Oc2ccc(N)cc2)cc1`, the AC50 is reported as 24.2 µM (active). In the case of `CNC(=O)Oc1cccc2c1OC(C)(C)C2`, the outcome is reported as “inactive”. For `c1ccc(N=Nc2ccccc2)cc1`, the outcome was “inactive”. With `O=P(OCCCl)(OCCCl)OCCCl` the outcome was “inactive”. For `CCOc1cccc(C2(N3CCN(c4ccccc4)CC3)CCC(C)CC2)c1` (centres undefined), the outcome was “inactive”.
